From the supplement of paper PMC11732987, “Enantioselective OTUD7B fragment discovery through chemoproteomics screening and high-throughput optimisation” (Communications Chemistry, 2025)

Assays:
Assay in all cases: log2 ratio of Biotin-Ahx-Ub-VS probe labelling (compound/DMSO); higher = less target engagement, active = hit call of the paper (q ≤ 0.05, log2 ratio ≤ -1)
Conditions in all cases: treatment time: 3 h
[1] = compound: CCC1N(CCc2sccc12)C(=O)CCl
Procedure, shortened: (§1)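 HEK293T lysate (495 µg per sample, in Tris/CHAPS/IGEPAL buffer with protease inhibitors) was exposed in triplicate to compound at 50 or 200 µM, or to DMSO, for 3 h, then to Biotin-Ahx-Ub-VS (0.5 µM final) for 1 h. The labelled DUBs were enriched on NeutrAvidin, digested with LysC and trypsin, and analysed by diaPASEF LC-MS/MS. Average base-two log ratios of compound over DMSO came from median-normalised label-free quantities by unpaired t-test. Only proteins with at least 2 unique peptides were used.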

[2] = compound: CN1c2ccccc2C(CS1(=O)=O)NC(=O)CCl
Procedure, shortened: as §1

[3] = compound: Cl.ClCC(=O)N1CCc2ncncc2C1
Procedure, shortened: as §1

[4] = compound: Cl.Cn1ncc2C(CCCc12)NC(=O)CCl
Procedure, shortened: as §1

[5] = compound: ClCC(=O)NC1CCOc2ccccc12
Procedure, shortened: as §1

[6] = compound: ClCC(=O)NC1CCCc2ccccc12
Procedure, shortened: (§2)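 Spectronaut label-free, global-median-normalised protein quantities underlie these values, which are average ratios of compound to vehicle from an unpaired t-test. They are reported as log2 and include only proteins identified by two or more unique peptides. Samples of HEK293T lysate (495 µg) were treated in triplicate with a compound concentration series or vehicle for 3 h, then labelled with Biotin-Ahx-Ub-VS at 0.5 µM final for 1 h before NeutrAvidin enrichment, LysC and trypsin digestion, and diaPASEF LC-MS/MS.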

[7] = compound: ClCC(=O)N[C@@H]1CCCc2ccccc12
Procedure, shortened: as §2

[8] = compound: ClCC(=O)N[C@H]1CCCc2ccccc12
Procedure, shortened: as §2

[9] = compound: CCC1N(CCc2cc(OC)c(Cl)cc12)C(=O)CCl
Procedure, shortened: as §1

[10] = compound: CCCC1N(CCc2cc(OC)c(OC)cc12)C(=O)CCl
Procedure, shortened: as §1

Measured: log2 ratio of Biotin-Ahx-Ub-VS probe labelling

UniProt Q9P2H5
Sequence of UniProt Q9P2H5 (Q9P2H5 whole entry): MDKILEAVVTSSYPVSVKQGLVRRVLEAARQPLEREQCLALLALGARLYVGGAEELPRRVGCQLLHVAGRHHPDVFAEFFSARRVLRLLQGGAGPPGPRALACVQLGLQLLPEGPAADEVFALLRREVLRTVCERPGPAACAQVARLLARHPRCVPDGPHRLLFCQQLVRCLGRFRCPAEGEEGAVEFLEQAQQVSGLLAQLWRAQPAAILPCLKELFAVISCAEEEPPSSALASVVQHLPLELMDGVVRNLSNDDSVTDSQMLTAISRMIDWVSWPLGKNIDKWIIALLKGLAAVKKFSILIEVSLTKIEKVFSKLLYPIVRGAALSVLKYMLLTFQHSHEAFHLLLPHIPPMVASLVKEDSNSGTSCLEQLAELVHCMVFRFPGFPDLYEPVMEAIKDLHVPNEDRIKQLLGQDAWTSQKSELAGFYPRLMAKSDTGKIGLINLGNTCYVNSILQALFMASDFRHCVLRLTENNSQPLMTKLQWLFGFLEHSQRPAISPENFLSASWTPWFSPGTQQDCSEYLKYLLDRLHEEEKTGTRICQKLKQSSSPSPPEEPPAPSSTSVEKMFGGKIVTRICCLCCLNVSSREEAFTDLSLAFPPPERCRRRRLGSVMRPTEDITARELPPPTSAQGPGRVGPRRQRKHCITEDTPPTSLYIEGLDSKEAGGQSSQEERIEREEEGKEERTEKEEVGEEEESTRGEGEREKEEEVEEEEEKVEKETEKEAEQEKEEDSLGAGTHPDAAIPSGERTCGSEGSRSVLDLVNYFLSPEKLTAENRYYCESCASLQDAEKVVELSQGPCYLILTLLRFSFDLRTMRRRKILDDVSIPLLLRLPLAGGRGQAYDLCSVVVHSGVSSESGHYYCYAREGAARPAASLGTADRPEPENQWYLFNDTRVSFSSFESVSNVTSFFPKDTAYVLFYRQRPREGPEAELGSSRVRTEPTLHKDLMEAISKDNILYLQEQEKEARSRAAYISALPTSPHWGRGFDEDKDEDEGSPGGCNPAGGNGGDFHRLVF
inactive: [1]; compound concentration: 50uM -0.0377 | [1]; compound concentration: 200uM 0.00874 | [2]; compound concentration: 50uM -0.392 | [2]; compound concentration: 200uM -0.0291 | [3]; compound concentration: 50uM -0.175 | [3]; compound concentration: 200uM -0.43 | [4]; compound concentration: 50uM 0.0391 | [4]; compound concentration: 200uM 0.177 | [5]; compound concentration: 50uM -0.286 | [5]; compound concentration: 200uM -0.188 | [6]; compound concentration: 0.78uM -0.0934 | [6]; compound concentration: 1.56uM -0.117 | [6]; compound concentration: 3.13uM -0.133 | [6]; compound concentration: 6.25uM -0.0237 | [6]; compound concentration: 12.5uM -0.00833 | [6]; compound concentration: 25uM -0.293 | [6]; compound concentration: 50uM -0.0682 | [6]; compound concentration: 100uM -0.133 | [6]; compound concentration: 200uM -0.168 | [7]; compound concentration: 0.78uM -0.164 | [7]; compound concentration: 1.56uM -0.0308 | [7]; compound concentration: 3.13uM -0.0316 | [7]; compound concentration: 6.25uM -0.151 | [7]; compound concentration: 12.5uM -0.2 | [7]; compound concentration: 25uM -0.0579 | [7]; compound concentration: 50uM 0.05 | [7]; compound concentration: 100uM -0.00994 | [7]; compound concentration: 200uM -0.0974 | [8]; compound concentration: 0.78uM 0.0582 | [8]; compound concentration: 1.56uM -0.146 | [8]; compound concentration: 3.13uM -0.121 | [8]; compound concentration: 6.25uM -0.0964 | [8]; compound concentration: 12.5uM -0.172 | [8]; compound concentration: 25uM -0.164 | [8]; compound concentration: 50uM -0.0898 | [8]; compound concentration: 100uM -0.0993 | [8]; compound concentration: 200uM 0.0345 | [9]; compound concentration: 50uM 0.132 | [9]; compound concentration: 200uM -0.452 | [10]; compound concentration: 50uM -0.52 | [10]; compound concentration: 200uM -0.532

USP54 (UniProt Q70EL1)
Sequence of UniProt Q70EL1 (Q70EL1 whole entry): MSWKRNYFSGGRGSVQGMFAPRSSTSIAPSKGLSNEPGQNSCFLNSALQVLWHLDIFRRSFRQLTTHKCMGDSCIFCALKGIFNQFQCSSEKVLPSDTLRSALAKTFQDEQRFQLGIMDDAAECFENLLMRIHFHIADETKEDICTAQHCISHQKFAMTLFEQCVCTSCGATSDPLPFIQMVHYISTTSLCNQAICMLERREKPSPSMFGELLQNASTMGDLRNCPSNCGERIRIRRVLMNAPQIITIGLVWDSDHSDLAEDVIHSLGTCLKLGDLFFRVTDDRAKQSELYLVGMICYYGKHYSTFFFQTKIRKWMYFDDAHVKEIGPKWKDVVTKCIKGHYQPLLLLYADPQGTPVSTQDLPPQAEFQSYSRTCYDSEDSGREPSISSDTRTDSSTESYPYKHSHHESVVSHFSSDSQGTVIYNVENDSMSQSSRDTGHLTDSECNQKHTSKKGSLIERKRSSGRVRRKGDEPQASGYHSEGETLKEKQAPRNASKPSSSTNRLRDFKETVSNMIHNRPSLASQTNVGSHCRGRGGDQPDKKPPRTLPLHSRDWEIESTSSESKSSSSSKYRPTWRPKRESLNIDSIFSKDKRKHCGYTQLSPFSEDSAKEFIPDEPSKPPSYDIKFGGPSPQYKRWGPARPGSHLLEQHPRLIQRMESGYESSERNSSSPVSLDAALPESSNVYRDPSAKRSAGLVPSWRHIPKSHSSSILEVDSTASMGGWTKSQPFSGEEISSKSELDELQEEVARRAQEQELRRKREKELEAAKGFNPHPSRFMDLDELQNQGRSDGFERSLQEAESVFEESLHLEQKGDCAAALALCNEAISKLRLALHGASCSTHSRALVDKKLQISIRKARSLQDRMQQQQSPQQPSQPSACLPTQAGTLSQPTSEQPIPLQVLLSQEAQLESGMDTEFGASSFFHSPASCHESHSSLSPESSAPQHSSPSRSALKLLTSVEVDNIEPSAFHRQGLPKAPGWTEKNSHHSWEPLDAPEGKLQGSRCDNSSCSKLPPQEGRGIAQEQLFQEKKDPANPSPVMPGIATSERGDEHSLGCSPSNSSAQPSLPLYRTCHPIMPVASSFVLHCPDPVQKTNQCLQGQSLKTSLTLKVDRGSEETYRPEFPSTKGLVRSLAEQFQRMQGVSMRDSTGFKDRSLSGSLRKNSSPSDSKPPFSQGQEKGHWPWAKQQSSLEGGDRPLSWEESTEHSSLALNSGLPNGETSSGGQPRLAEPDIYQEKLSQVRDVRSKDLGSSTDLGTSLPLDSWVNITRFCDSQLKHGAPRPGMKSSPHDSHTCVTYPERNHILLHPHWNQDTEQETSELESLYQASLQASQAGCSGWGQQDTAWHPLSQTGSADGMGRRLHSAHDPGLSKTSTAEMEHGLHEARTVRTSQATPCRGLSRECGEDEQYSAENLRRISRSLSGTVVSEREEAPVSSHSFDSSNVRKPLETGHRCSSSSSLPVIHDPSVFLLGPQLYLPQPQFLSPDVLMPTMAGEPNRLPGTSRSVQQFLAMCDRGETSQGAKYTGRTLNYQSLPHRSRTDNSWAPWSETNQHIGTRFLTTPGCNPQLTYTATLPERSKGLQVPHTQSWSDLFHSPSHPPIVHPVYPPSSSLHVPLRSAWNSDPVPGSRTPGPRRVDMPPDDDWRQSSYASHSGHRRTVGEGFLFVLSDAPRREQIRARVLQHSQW
inactive: [1]; compound concentration: 50uM 0.403 | [1]; compound concentration: 200uM -0.685 | [2]; compound concentration: 50uM 0.55 | [2]; compound concentration: 200uM -0.727 | [3]; compound concentration: 50uM 0.0984 | [4]; compound concentration: 50uM 0.166 | [5]; compound concentration: 50uM -0.806 | [5]; compound concentration: 200uM -0.859 | [6]; compound concentration: 0.78uM -0.349 | [6]; compound concentration: 1.56uM -0.87 | [6]; compound concentration: 3.13uM -0.672 | [6]; compound concentration: 25uM -0.646 | [6]; compound concentration: 50uM -0.519 | [6]; compound concentration: 100uM -0.598 | [6]; compound concentration: 200uM -0.947 | [7]; compound concentration: 0.78uM 0.232 | [7]; compound concentration: 1.56uM -0.0979 | [7]; compound concentration: 3.13uM -0.457 | [7]; compound concentration: 6.25uM -0.449 | [7]; compound concentration: 12.5uM -0.888 | [7]; compound concentration: 25uM 0.0566 | [7]; compound concentration: 50uM -0.582 | [7]; compound concentration: 100uM -0.163 | [7]; compound concentration: 200uM -0.256 | [8]; compound concentration: 0.78uM 0.15 | [8]; compound concentration: 3.13uM -0.564 | [8]; compound concentration: 6.25uM -0.753 | [8]; compound concentration: 12.5uM -0.0765 | [8]; compound concentration: 25uM -0.601 | [8]; compound concentration: 50uM -0.182 | [8]; compound concentration: 100uM 0.38 | [8]; compound concentration: 200uM -0.201 | [9]; compound concentration: 50uM -0.125 | [9]; compound concentration: 200uM -0.766 | [10]; compound concentration: 50uM -0.559
active: [3]; compound concentration: 200uM -1.09 | [4]; compound concentration: 200uM -2.4 | [6]; compound concentration: 6.25uM -1.2 | [6]; compound concentration: 12.5uM -1.06 | [8]; compound concentration: 1.56uM -1.07 | [10]; compound concentration: 200uM -2.42

USP36 (UniProt Q9P275)
Sequence of UniProt Q9P275 (Q9P275 whole entry): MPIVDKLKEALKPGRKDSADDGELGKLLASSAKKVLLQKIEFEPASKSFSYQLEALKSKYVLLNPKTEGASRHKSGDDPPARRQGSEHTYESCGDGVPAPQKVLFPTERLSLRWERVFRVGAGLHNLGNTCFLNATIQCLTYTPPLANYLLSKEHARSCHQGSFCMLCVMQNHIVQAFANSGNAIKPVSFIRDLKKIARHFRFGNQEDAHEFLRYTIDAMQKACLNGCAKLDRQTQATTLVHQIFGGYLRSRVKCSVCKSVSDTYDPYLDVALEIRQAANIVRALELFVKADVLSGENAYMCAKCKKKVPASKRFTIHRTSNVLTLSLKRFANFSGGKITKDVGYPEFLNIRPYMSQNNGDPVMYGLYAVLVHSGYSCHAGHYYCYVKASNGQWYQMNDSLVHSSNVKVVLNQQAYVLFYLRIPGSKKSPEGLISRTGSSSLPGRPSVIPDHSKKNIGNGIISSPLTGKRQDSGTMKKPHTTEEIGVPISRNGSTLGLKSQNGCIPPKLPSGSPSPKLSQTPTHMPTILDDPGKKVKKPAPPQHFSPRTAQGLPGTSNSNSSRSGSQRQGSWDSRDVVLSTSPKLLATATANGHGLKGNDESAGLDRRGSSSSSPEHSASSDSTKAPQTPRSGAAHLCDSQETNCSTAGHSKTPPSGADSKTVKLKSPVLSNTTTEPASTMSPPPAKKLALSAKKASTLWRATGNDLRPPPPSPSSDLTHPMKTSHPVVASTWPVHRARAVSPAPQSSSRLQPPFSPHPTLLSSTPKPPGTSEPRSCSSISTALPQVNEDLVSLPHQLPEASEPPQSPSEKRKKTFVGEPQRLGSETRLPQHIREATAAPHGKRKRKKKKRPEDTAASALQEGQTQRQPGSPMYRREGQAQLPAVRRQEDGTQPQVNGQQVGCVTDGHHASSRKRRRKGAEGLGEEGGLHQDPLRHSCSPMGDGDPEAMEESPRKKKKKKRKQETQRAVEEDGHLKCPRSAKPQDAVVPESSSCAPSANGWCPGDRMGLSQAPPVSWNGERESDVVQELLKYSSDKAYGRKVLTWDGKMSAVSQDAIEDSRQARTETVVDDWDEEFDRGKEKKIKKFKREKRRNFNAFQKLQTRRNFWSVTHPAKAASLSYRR
inactive: [1]; compound concentration: 50uM 0.0835 | [1]; compound concentration: 200uM 0.229 | [2]; compound concentration: 50uM -0.127 | [2]; compound concentration: 200uM -0.0119 | [3]; compound concentration: 50uM -0.031 | [3]; compound concentration: 200uM -0.0419 | [4]; compound concentration: 50uM -0.145 | [4]; compound concentration: 200uM 0.158 | [5]; compound concentration: 50uM -0.121 | [5]; compound concentration: 200uM 0.283 | [6]; compound concentration: 0.78uM 0.0108 | [6]; compound concentration: 1.56uM -0.0128 | [6]; compound concentration: 3.13uM -0.0405 | [6]; compound concentration: 6.25uM -0.0421 | [6]; compound concentration: 12.5uM -0.0282 | [6]; compound concentration: 25uM -0.0131 | [6]; compound concentration: 50uM -0.0217 | [6]; compound concentration: 100uM -0.0954 | [6]; compound concentration: 200uM -0.112 | [7]; compound concentration: 0.78uM 0.107 | [7]; compound concentration: 1.56uM -0.0192 | [7]; compound concentration: 3.13uM 0.083 | [7]; compound concentration: 6.25uM 0.157 | [7]; compound concentration: 12.5uM 0.0169 | [7]; compound concentration: 25uM 0.092 | [7]; compound concentration: 50uM -0.0214 | [7]; compound concentration: 100uM 0.019 | [7]; compound concentration: 200uM -0.0674 | [8]; compound concentration: 0.78uM -0.0951 | [8]; compound concentration: 1.56uM 0.0305 | [8]; compound concentration: 3.13uM 0.102 | [8]; compound concentration: 6.25uM -0.0246 | [8]; compound concentration: 12.5uM -0.0557 | [8]; compound concentration: 25uM -0.0153 | [8]; compound concentration: 50uM -0.0239 | [8]; compound concentration: 100uM -0.0145 | [8]; compound concentration: 200uM 0.0455 | [9]; compound concentration: 50uM -0.334 | [9]; compound concentration: 200uM -0.141 | [10]; compound concentration: 50uM -0.272 | [10]; compound concentration: 200uM -0.0152

OTUD6B (UniProt Q8N6M0)
Sequence of UniProt Q8N6M0 (Q8N6M0 whole entry): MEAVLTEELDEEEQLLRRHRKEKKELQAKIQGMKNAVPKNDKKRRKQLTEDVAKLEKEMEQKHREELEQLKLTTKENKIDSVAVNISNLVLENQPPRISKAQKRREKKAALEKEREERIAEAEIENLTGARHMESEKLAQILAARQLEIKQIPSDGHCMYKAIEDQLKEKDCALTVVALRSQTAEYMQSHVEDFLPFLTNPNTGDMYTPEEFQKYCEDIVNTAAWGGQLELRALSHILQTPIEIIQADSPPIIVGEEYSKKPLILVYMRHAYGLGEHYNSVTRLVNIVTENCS
inactive: [1]; compound concentration: 50uM -0.125 | [1]; compound concentration: 200uM -0.283 | [2]; compound concentration: 50uM -0.286 | [2]; compound concentration: 200uM -0.251 | [3]; compound concentration: 50uM -0.254 | [3]; compound concentration: 200uM -0.722 | [4]; compound concentration: 50uM 0.122 | [4]; compound concentration: 200uM -0.00452 | [5]; compound concentration: 50uM 0.0287 | [5]; compound concentration: 200uM -0.0666 | [6]; compound concentration: 0.78uM -0.127 | [6]; compound concentration: 1.56uM -0.0797 | [6]; compound concentration: 3.13uM -0.201 | [6]; compound concentration: 6.25uM -0.105 | [6]; compound concentration: 12.5uM -0.198 | [6]; compound concentration: 25uM -0.128 | [6]; compound concentration: 50uM -0.0883 | [6]; compound concentration: 100uM -0.038 | [6]; compound concentration: 200uM -0.209 | [7]; compound concentration: 0.78uM -0.264 | [7]; compound concentration: 1.56uM -0.2 | [7]; compound concentration: 3.13uM -0.167 | [7]; compound concentration: 6.25uM -0.186 | [7]; compound concentration: 12.5uM -0.156 | [7]; compound concentration: 25uM -0.268 | [7]; compound concentration: 50uM -0.175 | [7]; compound concentration: 100uM -0.224 | [7]; compound concentration: 200uM -0.168 | [8]; compound concentration: 0.78uM -0.139 | [8]; compound concentration: 1.56uM -0.177 | [8]; compound concentration: 3.13uM -0.0832 | [8]; compound concentration: 6.25uM -0.0276 | [8]; compound concentration: 12.5uM -0.0686 | [8]; compound concentration: 25uM -0.159 | [8]; compound concentration: 50uM 0.0307 | [8]; compound concentration: 100uM -0.0663 | [8]; compound concentration: 200uM -0.229 | [9]; compound concentration: 50uM 0.0279 | [9]; compound concentration: 200uM -0.78 | [10]; compound concentration: 50uM -0.398 | [10]; compound concentration: 200uM -0.676
